A selection: hits, their analogues and other compounds. The true share with any hit is near 9.8%.
ALDH1A1 inh: inhibitors of human aldehyde dehydrogenase 1A1; Purified ALDH1A1, NADH fluorescence, propionaldehyde substrate; Potency, µM (doses to about 75.3 µM), inactives show at the highest dose activity, negative = inhibition, usual class: inhibitors; hit rate 7.3% among 220,000; AID 1030;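 also: potency is read from the fitted curve at half-maximal effect; plate controls were no enzyme wells and a reference inhibitor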
HttQ103 aggreg: inhibitors of mutant huntingtin aggregate formation in PC12 cells; PC12 HttQ103-GFP aggregates, Acumen cytometry, 40 h; Potency, µM (titrated, usually from 46.1 µM), for inactives: at the top dose activity change, negative = inhibition, usual class: inhibitors; hit rate 1.1% among 220,000; AID 1688; active = well fitted curve in the direction sought with a large enough effect; inconclusive = small, poorly fitted or top-dose-only effect, or another doubt; inactive = no such curve, though single readings can be large; an effect the other way counts as inactive or inconclusive; also: potency is read from the fitted curve at half-maximal effect; % is scaled to controls: 0 for no effect and ±100 for the full control effect; nearly all actives have a fitted effect of over 60% in size
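Multiplexed with ATP-based cell death, this channel scores GFP aggregates in PC12 cells expressing inducible HTTex1-Q103-GFP. Induction used 100 nM tebufenozide; compounds were tested in concentration series.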
KDM4E inh: inhibitors of human JMJD2E histone demethylase; JMJD2E catalytic domain, FDH-coupled NADH fluorescence (FDH is formaldehyde dehydrogenase); B2RXH2; Potency, µM (series often up to 57.1 µM), inactives show top-dose activity change, negative = inhibition, most hits filed as inhibitors; hit rate 1.6% among 230,000;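 also: potency is read from the fitted curve at half-maximal effect; 0% = wells with enzyme and -100% = buffer wells without enzyme; nearly all actives have a fitted effect of over 50% in size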
Target sequence (B2RXH2 1-337 limits assumed): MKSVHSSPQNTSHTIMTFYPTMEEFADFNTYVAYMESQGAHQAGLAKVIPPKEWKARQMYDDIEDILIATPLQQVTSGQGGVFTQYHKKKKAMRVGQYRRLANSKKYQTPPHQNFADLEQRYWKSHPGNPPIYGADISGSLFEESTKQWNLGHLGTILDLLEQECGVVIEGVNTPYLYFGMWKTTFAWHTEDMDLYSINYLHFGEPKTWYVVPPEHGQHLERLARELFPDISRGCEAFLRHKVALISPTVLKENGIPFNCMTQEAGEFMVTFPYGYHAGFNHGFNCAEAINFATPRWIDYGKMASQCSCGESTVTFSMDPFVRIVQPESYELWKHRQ
HTT ATP protect: Huntington cell model cytoprotection by ATP luminescence | PC12 HTT-Q103 induced, cytoprotection, ATP luminescence, 40 h | hit rate 0.14% among 230,000 | Potency, µM (doses to about 56.4 µM), for the others: cytoprotection (ATP increase), usual class: activators; active = well fitted curve in the direction sought with a large enough effect; inconclusive = small, poorly fitted or top-dose-only effect, or another doubt; inactive = no such curve, though single readings can be large; an effect the other way counts as inactive or inconclusive; also: potency is read from the fitted curve at half-maximal effect; % of control where 0% means no effect; nearly all actives have a fitted effect of over 45% in size
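Stable PC12 Q103-GFP cells in serum-supplemented, phenol red-free DMEM; induction by tebufenozide at 100 nM final; compound dose series; cell viability quantified luminescently from ATP.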
HPGD block: inhibitors of human 15-hydroxyprostaglandin dehydrogenase (HPGD); P15428; purified HPGD, NADH fluorescence kinetic, PGE2 substrate; Potency, µM, for inactives: top-dose activity change, negative = inhibition, hits mostly inhibitors; hit rate 4.3% among 150,000; AID 894; also: potency is read from the fitted curve at half-maximal effect; % is scaled to controls: 0 for no effect and ±100 for the full control effect
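NADH formation kinetics: reaction with 30 uM PGE2 and 1 mM NAD+ (final), 20 nM enzyme, Tris-HCl pH 8 with Tween 20, after 15 min compound preincubation at room temperature. Fluorescence change, last versus first of five reads.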
CBFb-RUNX1 inh: inhibitors of human CBF-beta and RUNX1 interaction | AID 1477 | Potency, µM (highest dose often 59.8 µM), without a hit: top-dose activity, negative = inhibition, usual class: inhibitors | Q01196+Q13951 | AlphaScreen CBFb-His/RUNX1-biotin binding, biochemical | 230,000 tested, under 10 active; active = well fitted curve in the direction sought with a large enough effect; inconclusive = small, poorly fitted or top-dose-only effect, or another doubt; inactive = no such curve, though single readings can be large; an effect the other way counts as inactive or inconclusive; also: % of control where 0% means no effect
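Read-out: AlphaScreen. Format: His-CBF-beta with biotinylated RUNX1 (30 nM each) preincubated 20 min, compound 15 min, Ni-chelate plus streptavidin beads 90 min; room temperature throughout.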
* marks the source's active call; other numbers are inactive results; ? = inconclusive; · = no result given; [ ] = dose if it differs, or a comment. Unless noted, calls follow the shape of the dose curve; as a rule, active = well fitted inhibition curve with a large enough effect (not every such curve was filed as active); inconclusive = small, poorly fitted or top-dose-only effect, or another doubt; inactive = no such curve, though single readings can be large or run the other way.

SMILES	ALDH1A1 inh	HttQ103 aggreg	KDM4E inh	HTT ATP protect	HPGD block	CBFb-RUNX1 inh
CC(Oc1ccc(Cl)cc1Cl)C(=O)NC(=S)N1CCc2ccccc21 (stereo not given)	18µM*	10%	2%	15%[10 µM]	-22%	2%
Cc1ccc(Nc2nc(NCc3ccco3)c3ccccc3n2)cc1	?	11µM*	?	-92%	·	-4%
O=C(NCCc1ccccc1)c1ccc(-c2ccccc2C(F)(F)F)o1	25µM*	1%	?	·	?	-8%[2.36 µM]
CSc1sc(C(=O)NCC2CC2)c(-c2cccs2)c1C#N	8.9µM*	-11%[9.22 µM]	-7%	1%[10 µM]	·	11%
CC(O)[C@@H](O)[C@H]1CNc2nc(N)[nH]c(=O)c2N1 (stereo not given in full)	?	·	?	·	?	-3%
Cc1nn(-c2ccccc2)c(Cl)c1/C=N/Nc1ccc(S(=O)(=O)Nc2ccccc2C(=O)O)cc1[N+](=O)[O-]	?	-7%	-10%	-36%	16µM*	?
CC1(C)CC(=O)C(C(C2=C(O)CC(C)(C)CC2=O)c2cccnc2)C(=O)C1 (stereo not given)	14µM*	2%	0%	-8%[10 µM]	-7%	3%
Cc1cccc(/N=C/C2=C(O)CC(C)(C)CC2=O)n1	·	7%[9.22 µM]	3%	20%[10 µM]	·	3%
S=c1[nH]ncn1/N=C/c1ccc(Br)cc1	32µM*	-8%	-9%	-17%	22µM*	0%
CCOc1ccc(CC(=O)NNC(=S)NC2CCCCC2)cc1OCC	7%	-1%	6%	26%[10 µM]	-7%	-2%
Cn1cc(C=C2C(=O)OC3(CCCCC3)OC2=O)c2ccccc21	·	-8%[9.22 µM]	1%	9%[10 µM]	·	-5%
O=C(NCc1ccc2c(c1)OCO2)c1ccc(CSCc2cccc(Cl)c2)o1	-6%	0%	-1%	23%[10 µM]	-23%	5%
COc1ccccc1/C=C/C(=O)NCc1cccnc1	1%	25%	-3%	-23%	·	4%
O=C(c1ccco1)N1CCC2(CCCN(Cc3ccccc3)C2)CC1	28µM*	·	·	14%	-2%	·
CCOC(=O)N1CCN(C(=O)c2ccc(CNS(=O)(=O)c3ccc(C)cc3)cc2)CC1	0%	-13%	4%	-22%	-5%	2%
CCOc1ccc(NC(=O)CN2CCN(CC(=O)Nc3ccc4c(c3)OCCO4)CC2)cc1	8.9µM*	19%	0%	-1%	-15%	1%
OCCNc1ccc(Cl)cc1	3%	-12%	4%	-8%	-13%	0%
CCSC1=N/C(=C\c2cccc(F)c2)C(=O)S1	7%	14%	-1%	-6%[0.074 µM]	-6%	-1%
CCOC(=O)C1=C(N)OC2=C(C(=O)CC(C)(C)C2)C1c1cccnc1 (stereo not given)	-1%	6%	4%	-9%	1%	-8%
Cc1ccc(N2C(=O)C3C(C2=O)N2CCCN2C3c2ccccc2)cc1C (stereo not given)	-4%	·	0%	·	·	-3%
CC1CCN(C(=O)c2ccc3c(c2NCCO)C(=O)c2ccccc2C3=O)CC1	?	-19%	-4%	-10%	22µM*	?
CC1CCCN(c2ccc(C(=O)OCn3nnc4ccccc4c3=O)cc2[N+](=O)[O-])C1 (stereo not given)	-2%	-7%	-8%	-13%[10 µM]	16µM*	-3%
CC(C)Cc1csc(NC(=O)c2ccc(F)cc2)c1C(=O)O	3%	?	-12%	-73%[10 µM]	25µM*	3%
O=C(NC1CC1)c1sc2cc([N+](=O)[O-])ccc2c1Cl	7%	-13%	3%	·	25µM*	-12%
O=C(CSCc1ccccc1Cl)NNC(=S)Nc1ccccc1	14µM*	6%	3%	0%	-21%	-10%
O=C(c1ccco1)N1CCN(C(=O)N2CCOCC2)CC1	32µM*	-6%	0%	-24%	-11%	0%
CN(C)c1ccc(CNC(=O)c2ccc(CNc3c(N4CCCCC4)c(=O)c3=O)cc2)cc1	28µM*	-8%	-2%	-29%	22µM*	-1%
COCCn1c(=O)cnc2cnc(N(C)C)nc21	-2%	·	·	0%	·	·

From PubChem BioAssay
